Data from PubChem BioAssay AID686965 (The Scripps Research Institute Molecular Screening Center, 2013).
Values without a mark were called inactive. How the calls were made is not given here.

assay: quenching of GFP signal – biochemical, fluorescence, dose response, round 2, artefact control for Rin1-Abl interaction inhibitor project, late-stage follow-up (AID 686965); conditions: GFP fluorescence quenching/inhibition counterscreen

| SMILES | IC50 [µM] |
| --- | --- |
| COc1ccc(COc2ccnc(OC)c2)cc1 | > 67.5 |
| O=c1cc(OCc2ccc(F)cc2)cc[nH]1 | > 67.5 |
| COc1cc(OCc2ccc(F)cc2)ccn1 | > 67.5 |
| COc1ccc(COc2cc[nH]c(=O)c2)cc1 | > 67.5 |
| COc1ccc(COc2ccn(C)c(=O)c2)cc1 | > 67.5 |
| O=c1cc(OCc2ccccc2)cc[nH]1 | > 67.5 |
| Nc1cc(OCc2ccccc2)ccn1 | > 67.5 |
| Cn1ccc(OCc2ccc(F)cc2)cc1=O | > 67.5 |
| COc1cc(OCc2ccccc2)ccn1 | > 67.5 |
| Cn1ccc(OCc2ccccc2)cc1=O | > 67.5 |
